PubChem BioAssay (EPA / NIEHS)
Inconclusive results are not listed. Active and inactive are the calls of the source. Rule for the calls, unless noted: active = hit-call score of the fitted dose curve at least 0.9, where 1 is the maximum; inactive = score below 0.9.

Tests used:
[1] = ACEA_ER_80hr: ACEA Biosciences xCELLigence Real-Time Cell Analysis on Estrogen Receptor Agonism for Proliferation (AID 2282667; active = hit-call score of the fitted dose curve at least 0.9, where 1 is the maximum); settings: T47D proliferation, impedance (xCELLigence), 80 h
Procedure, shortened: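 Cell-growth kinetics were measured by impedance in T47D cells treated continuously with compound (top 100 uM final, 1:4 steps, 8 points). Activity at 80 h was scored as signal gain over the DMSO baseline.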

[2] = ATG_CRE_CIS: Attagene CIS-FACTORIAL HepG2 Assay for human cAMP Responsive Element (CRE) binding protein 3 (AID 2282926); settings: HepG2 CRE cis-reporter, Attagene multiplexed mRNA; actives raise or lower the signal
Procedure, shortened: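 Cells carrying cis-regulated reporter constructs respond through their own endogenous factors. After 24 h treatment, RNA is reverse-transcribed, amplified, labelled and sized by capillary electrophoresis; up- and down-regulation are both scored against vehicle.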

[3] = biological target: CCAAT/enhancer-binding protein beta (Homo sapiens) (UniProt P17676); assay: ATG_C_EBP_CIS: Attagene CIS-FACTORIAL HepG2 Assay for human CCAAT/Enhancer Binding Protein (C/EBP) beta (AID 2282927); settings: HepG2 Attagene cis-factorial transcription factor reporter; actives raise or lower the signal
Procedure, shortened: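 Following a 24 h incubation with test chemical, transfected HepG2 cells yielded RNA whose reporter transcripts were quantified by RT-PCR and fluorescent capillary electrophoresis, with DMSO serving as baseline for bidirectional fitting.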

[4] = ATG_CMV_CIS: Attagene CIS-FACTORIAL HepG2 Assay for human CMV (Internal Marker) (AID 2282928); settings: HepG2 CMV promoter reporter, transcription factor profiling; actives raise or lower the signal;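 note: endpoint acts as a background internal control marker rather than a target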
Procedure, shortened: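 Bidirectional fits against DMSO are applied to reporter mRNA, read by RT-PCR with capillary electrophoresis, from HepG2 cells exposed 24 h. The endpoint serves as an internal CMV background marker within the cis-factorial reporter panel.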

[5] = ATG_DR4_LXR_CIS: Attagene CIS-FACTORIAL HepG2 Assay for human Liver X Receptor (LXR), DR4 submotif (AID 2282929); settings: HepG2 Attagene DR4 cis-reporter, mRNA transcription; actives raise or lower the signal
Procedure, shortened: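 Total RNA from 24 h-treated, MRTU-transfected HepG2 cells underwent reverse transcription, PCR, fluorescent primer extension and restriction digestion before capillary electrophoresis. Both increases and decreases in reporter signal were fitted against DMSO.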

[6] = biological target: Aryl hydrocarbon receptor (Homo sapiens) (UniProt P35869); assay: ATG_Ahr_CIS: Attagene CIS-FACTORIAL HepG2 Assay for human Aryl Hydrocarbon Receptor (Ahr) (AID 2282930); settings: HepG2 AhR cis-factorial reporter transcription; actives raise or lower the signal
Procedure, shortened: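 Values derive from bidirectional fitting against DMSO negative control. Underlying signal: cis-element reporter mRNA in transiently transfected HepG2, harvested 24 h post-dose and measured by RT-PCR plus capillary electrophoresis.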

[7] = ATG_AP_1_CIS: Attagene CIS-FACTORIAL HepG2 Assay for human Activator Protein 1 (AP-1) (AID 2282931); settings: HepG2 Attagene cis-factorial AP-1 reporter mRNA; actives raise or lower the signal
Procedure, shortened: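 HepG2, transient cis-reporter transfection; 24 h; readout RT-PCR/CE fluorescence; DMSO baseline, gain and loss fitted.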

[8] = ATG_AP_2_CIS: Attagene CIS-FACTORIAL HepG2 Assay for human Activator Protein 2 (AP-2) (AID 2282932); settings: HepG2 AP-2 cis-reporter, Attagene transcription factor profiling; actives raise or lower the signal
Procedure, shortened: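 Assay in transfected HepG2 with promoter-regulated reporters, 24 h incubation after dosing. Signal is reporter mRNA fluorescence (RT-PCR, capillary electrophoresis), analysed for both increases and decreases relative to DMSO controls.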

[9] = ATG_BRE_CIS: Attagene CIS-FACTORIAL HepG2 Assay for human Bone Morphogenetic Protein (BMP) Response Element (BRE) (AID 2282933); settings: HepG2 BMP response element reporter, Attagene transcription factor profiling; actives raise or lower the signal
Procedure, shortened: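 HepG2 cells transiently transfected with multiplexed cis-element reporter units were dosed with chemical for 24 h. Reporter mRNA was measured by RT-PCR with fluorescent labelling, HpaI digestion and capillary electrophoresis; bidirectional fitting relative to DMSO.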

[10] = biological target: Retinoic acid receptor alpha (Homo sapiens) (UniProt P10276); assay: ATG_DR5_RAR_CIS: Attagene CIS-FACTORIAL HepG2 Assay for human Retinoic Acid Receptor Alpha (RARE), DR5 submotif (AID 2282934); settings: HepG2 Attagene cis-factorial RARE DR5 reporter, mRNA; actives raise or lower the signal;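 for AC50: reporter responds to endogenous RAR alpha beta and gamma in HepG2 not RARA alone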
Procedure, shortened: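 Endpoint fitted in both directions relative to DMSO as negative control. It reflects DR5 cis-element reporter mRNA induction in transiently transfected HepG2 cells, measured 24 h after dosing through RT-PCR and fluorescent capillary electrophoresis.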

[11] = biological target: Transcription factor E2F1 (Homo sapiens) (UniProt Q01094); assay: ATG_E2F_CIS: Attagene CIS-FACTORIAL HepG2 Assay for human E2F Transcription Factor 1 (AID 2282935); settings: HepG2 Attagene cis-reporter, E2F reporter RNA transcripts; actives raise or lower the signal
Procedure, shortened: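 In this cis-factorial format, endogenous factor activity drives transfected reporters in HepG2; transcripts collected at 24 h are quantified by fluorescence after RT-PCR and capillary separation.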

[12] = ATG_E_Box_CIS: Attagene CIS-FACTORIAL HepG2 Assay for human Enhancer Box (E-box) (AID 2282936); settings: HepG2 E-box cis-reporter transcription, actives raise or lower the signal
Procedure, shortened: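 Measured 24 h post-dosing in HepG2 cells transfected with multiple cis-regulated reporter units, signal being reporter mRNA induction detected by fluorescent RT-PCR with capillary electrophoresis; gain or loss fitted against DMSO.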

[13] = ATG_M_61_CIS: Attagene CIS-FACTORIAL HepG2 Assay for M61 Transcription Factor (Internal Marker) (AID 2282937); settings: HepG2 Attagene CIS-FACTORIAL M61 internal marker reporter; actives raise or lower the signal
Procedure, shortened: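 Transfect HepG2 with MRTUs; dose 24 h; isolate RNA; reverse-transcribe with DNase I treatment; PCR-amplify, FAM-label and cut with HpaI for 2 h at 37 C; resolve by CE. Bidirectional fitting against DMSO.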

[14] = ATG_EGR_CIS: Attagene CIS-FACTORIAL HepG2 Assay for human Early Growth Response 1 (EGR1) (AID 2282938); settings: HepG2 Attagene CIS-FACTORIAL EGR reporter mRNA; actives raise or lower the signal
Procedure, shortened: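 After a 24 h treatment of transiently transfected HepG2 cells, total RNA was reverse-transcribed and reporter sequences PCR-amplified, labelled and run on capillary electrophoresis. Reporters sit under cis-regulatory promoters sensing endogenous factors.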

[15] = ATG_M_19_CIS: Attagene CIS-FACTORIAL HepG2 Assay for M19 Transcription Factor (Internal Marker) (AID 2282939); settings: HepG2 Attagene CIS-FACTORIAL M19 internal marker reporter; actives raise or lower the signal
Procedure, shortened: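 HepG2 cells transiently transfected with cis-regulated multiple reporter transcription units were dosed for 24 h; reporter mRNA was quantified by RT-PCR, 6-FAM primer-extension labelling, HpaI digestion and capillary electrophoresis, with bidirectional fitting against DMSO baseline.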

[16] = ATG_ERE_CIS: Attagene CIS-FACTORIAL HepG2 Assay for Estrogen Response Element (ERE) (AID 2282940); settings: HepG2 ERE cis-reporter, Attagene RNA transcript; actives raise or lower the signal
Procedure, shortened: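 HepG2 cells transiently transfected with cis-promoter-driven multiplexed reporter transcription units report endogenous TF activity. After 24 h compound exposure, reporter mRNA is quantified by RT-PCR with capillary electrophoresis fluorescence; bidirectional fitting versus DMSO baseline.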

[17] = ATG_Ets_CIS: Attagene CIS-FACTORIAL HepG2 Assay for human Erythroblast Transformation Specific (ETS) (AID 2282941); settings: HepG2 ETS cis-reporter transcription, actives raise or lower the signal
Procedure, shortened: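 Endogenous transcription factor activity read as reporter mRNA via RT-PCR and capillary electrophoresis, with gain or loss fitted bidirectionally against DMSO. Human HepG2 liver cells, transiently transfected CIS reporter constructs, 24 h exposure.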

[18] = biological target: Hepatocyte nuclear factor 3-beta (Homo sapiens) (UniProt Q9Y261); assay: ATG_FoxA2_CIS: Attagene CIS-FACTORIAL HepG2 Assay for human Forkhead box A2 (FOXA2) (AID 2282942); settings: HepG2 cis-reporter transcription factor activity, 24 h; actives raise or lower the signal
Procedure, shortened: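 24 h dosing of HepG2 bearing cis-reporter constructs; mRNA readout by RT-PCR/CE fluorescence; bidirectional fit, DMSO baseline.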

[19] = ATG_FoxO_CIS: Attagene CIS-FACTORIAL HepG2 Assay for human Forkhead box O (FoxO) (AID 2282943); settings: HepG2 Attagene cis-reporter, FoxO element, mRNA; actives raise or lower the signal
Procedure, shortened: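 Values reflect reporter mRNA induction or loss in HepG2 cells 24 h post-dosing, fitted bidirectionally with DMSO as negative control and baseline. Detection used RT-PCR and fluorescence capillary electrophoresis.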

[20] = ATG_GATA_CIS: Attagene CIS-FACTORIAL HepG2 Assay for human GATA Binding Protein (AID 2282944); settings: HepG2 GATA cis-element reporter, Attagene multiplex mRNA; actives raise or lower the signal
Procedure, shortened: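 HepG2 cells transiently transfected with multiplexed cis-element reporter units reflecting endogenous transcription factor activity; reporter mRNA measured after 24 h dosing by RT-PCR, 6-FAM labeling, HpaI digestion and capillary electrophoresis. Bidirectional fitting versus DMSO baseline.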

Measured: AC50

Sequence of CCAAT/enhancer-binding protein beta (Homo sapiens) (P17676 whole entry, looked up): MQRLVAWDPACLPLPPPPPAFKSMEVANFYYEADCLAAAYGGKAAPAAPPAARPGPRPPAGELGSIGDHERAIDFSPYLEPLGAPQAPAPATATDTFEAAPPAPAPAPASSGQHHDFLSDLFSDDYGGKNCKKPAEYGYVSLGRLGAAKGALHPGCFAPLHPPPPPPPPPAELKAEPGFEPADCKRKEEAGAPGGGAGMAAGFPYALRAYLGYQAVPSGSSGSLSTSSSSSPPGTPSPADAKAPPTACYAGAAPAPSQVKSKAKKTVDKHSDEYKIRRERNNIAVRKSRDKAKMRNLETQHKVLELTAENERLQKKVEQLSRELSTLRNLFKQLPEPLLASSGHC
Sequence of Retinoic acid receptor alpha (Homo sapiens) (P10276 whole entry, looked up): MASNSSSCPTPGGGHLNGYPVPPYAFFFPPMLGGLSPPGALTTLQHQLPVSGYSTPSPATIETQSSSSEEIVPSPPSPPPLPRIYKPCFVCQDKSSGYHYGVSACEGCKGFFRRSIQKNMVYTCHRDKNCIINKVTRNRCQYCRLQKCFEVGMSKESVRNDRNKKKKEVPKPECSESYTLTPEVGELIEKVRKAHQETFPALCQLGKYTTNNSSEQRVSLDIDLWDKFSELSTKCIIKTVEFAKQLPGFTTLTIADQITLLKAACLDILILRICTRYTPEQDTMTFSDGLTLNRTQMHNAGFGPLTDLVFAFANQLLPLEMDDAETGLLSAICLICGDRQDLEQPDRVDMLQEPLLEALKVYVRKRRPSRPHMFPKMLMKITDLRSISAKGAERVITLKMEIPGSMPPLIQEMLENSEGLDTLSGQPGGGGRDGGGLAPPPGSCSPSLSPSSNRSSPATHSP
Sequence of Transcription factor E2F1 (Homo sapiens) (Q01094 whole entry, looked up): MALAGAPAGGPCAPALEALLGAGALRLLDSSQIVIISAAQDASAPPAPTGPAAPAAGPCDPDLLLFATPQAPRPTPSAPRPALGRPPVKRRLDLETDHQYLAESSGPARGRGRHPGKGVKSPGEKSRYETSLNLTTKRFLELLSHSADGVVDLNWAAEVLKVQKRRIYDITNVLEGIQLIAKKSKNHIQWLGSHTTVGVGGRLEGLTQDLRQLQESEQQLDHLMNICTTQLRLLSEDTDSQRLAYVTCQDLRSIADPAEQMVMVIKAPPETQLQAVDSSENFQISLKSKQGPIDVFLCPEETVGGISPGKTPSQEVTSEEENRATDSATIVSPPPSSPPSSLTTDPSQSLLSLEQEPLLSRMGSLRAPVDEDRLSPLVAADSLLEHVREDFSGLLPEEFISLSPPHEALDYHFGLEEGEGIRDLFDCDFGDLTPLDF
Sequence of Aryl hydrocarbon receptor (Homo sapiens) (P35869 whole entry, looked up): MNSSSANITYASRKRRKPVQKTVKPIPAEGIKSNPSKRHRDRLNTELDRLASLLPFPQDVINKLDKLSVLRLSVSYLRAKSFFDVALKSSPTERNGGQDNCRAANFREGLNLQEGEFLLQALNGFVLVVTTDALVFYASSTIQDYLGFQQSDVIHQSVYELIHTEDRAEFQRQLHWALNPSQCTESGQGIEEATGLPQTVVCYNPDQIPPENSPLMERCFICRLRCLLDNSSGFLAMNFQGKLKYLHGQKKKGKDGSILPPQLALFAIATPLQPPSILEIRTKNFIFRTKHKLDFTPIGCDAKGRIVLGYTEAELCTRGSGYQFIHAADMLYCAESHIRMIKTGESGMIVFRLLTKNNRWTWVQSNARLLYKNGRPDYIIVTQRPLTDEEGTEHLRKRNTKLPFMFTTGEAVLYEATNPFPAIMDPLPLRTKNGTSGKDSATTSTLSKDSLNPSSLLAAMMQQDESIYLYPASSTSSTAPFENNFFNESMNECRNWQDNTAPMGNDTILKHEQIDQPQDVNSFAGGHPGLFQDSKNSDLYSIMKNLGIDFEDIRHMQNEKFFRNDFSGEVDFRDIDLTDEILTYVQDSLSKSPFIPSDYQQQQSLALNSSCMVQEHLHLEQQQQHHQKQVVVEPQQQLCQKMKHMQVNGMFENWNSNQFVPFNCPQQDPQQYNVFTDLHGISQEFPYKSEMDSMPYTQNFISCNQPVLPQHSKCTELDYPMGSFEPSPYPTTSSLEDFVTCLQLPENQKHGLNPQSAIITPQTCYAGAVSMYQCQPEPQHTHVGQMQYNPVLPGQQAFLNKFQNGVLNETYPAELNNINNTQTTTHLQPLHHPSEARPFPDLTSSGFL
Sequence of Hepatocyte nuclear factor 3-beta (Homo sapiens) (Q9Y261 whole entry, looked up): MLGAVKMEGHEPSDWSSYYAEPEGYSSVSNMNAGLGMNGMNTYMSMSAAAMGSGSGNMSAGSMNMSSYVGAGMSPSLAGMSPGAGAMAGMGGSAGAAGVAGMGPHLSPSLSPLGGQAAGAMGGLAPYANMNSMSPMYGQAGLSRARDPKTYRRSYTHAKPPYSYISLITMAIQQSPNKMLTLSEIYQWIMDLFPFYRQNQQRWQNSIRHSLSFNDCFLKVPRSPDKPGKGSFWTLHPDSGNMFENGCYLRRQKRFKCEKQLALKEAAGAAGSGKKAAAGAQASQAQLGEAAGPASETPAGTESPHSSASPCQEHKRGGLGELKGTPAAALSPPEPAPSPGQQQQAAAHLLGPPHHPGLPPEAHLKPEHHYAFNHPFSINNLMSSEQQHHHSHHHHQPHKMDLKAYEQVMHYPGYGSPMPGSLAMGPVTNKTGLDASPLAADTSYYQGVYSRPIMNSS

c1ccc2c(c1)[nH]c1ccccc12
active: [6] 18 µM
not listed: [20]
inactive: all other assays above

CCCCCCO
inactive: all assays above

CCCCNS(=O)(=O)c1ccc(C)cc1
inactive: all assays above

C=CCOC(=O)c1ccc(C(=O)OCC=C)c(C(=O)OCC=C)c1
active: [12] 140 µM | [16] 22.8 µM
not listed: [19] | [20]
inactive: all other assays above

CC(=O)OCCc1ccccc1
inactive: all assays above

CCOC(=O)c1ccccc1C
inactive: all assays above

Cc1cc(C)c(C=O)c(C)c1
active: [10] 3.85 µM
inactive: all other assays above

CCCCC1C(=O)N(c2ccccc2)N(c2ccccc2)C1=O
inactive: all assays above
